Data from PubChem BioAssay AID651593 (National Center for Advancing Translational Sciences (NCATS), 2012).
Out of some 1,100 compounds screened, about 860 (78%) were called active. Not shown: some 19% with an inconclusive outcome. Calls follow the shape of the dose curve; as a rule, active = well fitted activation curve with a large enough effect; inconclusive = small, poorly fitted or top-dose-only effect; inactive = flat fitted curve, though single readings scatter. So high a share suggests a set chosen from earlier hits. Some of the results follow.

Assay: qHTS of Nrf2 Activators: Hit Validation in Primary Assay; also: nearly all actives have a fitted effect of over 70% in size; as to activation: 0% is about no effect
Conditions: Nrf2/ARE reporter cell assay; Potency: activation; series mostly up to 46.1 µM; activation: at the top concentration
In short: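 AREc32 cells stably carrying an ARE-driven firefly luciferase, plated overnight, then exposed 24 h at 37 °C to compounds at several concentrations. ARE activation read as luminescence with Steady-Glo after 30 min at room temperature.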
Potency is read from the fitted curve at half-maximal effect.

| Compound | Potency | activation |
| --- | --- | --- |
| COc1cc(C=C(c2nc3ccccc3s2)c2nc3ccccc3s2)ccc1O | 7.31 µM (active) |  |
| CC(=O)Oc1c(-c2ccco2)oc2ccccc2c1=O | 0.651 µM (active) |  |
| COC(=O)c1sccc1NC(=O)c1cccc(Cl)c1 | 20.6 µM (active) |  |
| CC(=O)N1CCc2c(sc(NC(=O)CCS(=O)(=O)c3ccccc3)c2C#N)C1 | 18.4 µM (active) |  |
| COc1ccc(Cl)cc1C(=O)O/N=C(\N)c1ccccn1 | 2.91 µM (active) |  |
| Clc1nnc(NN=C2CCCC2)c2ccccc12 | 4.61 µM (active) |  |
| c1ccc(-c2noc(-c3cccnc3)n2)cc1 | 2.59 µM (active) |  |
| CNC(=O)c1ccsc1NC(=O)c1ccc(Cl)s1 | 7.31 µM (active) |  |
| Clc1ccc(-c2ccnc(-n3cccc3)n2)s1 | 2.59 µM (active) |  |
| COc1nc2ccc(C)cc2cc1-c1noc(-c2ccccc2)n1 | 2.59 µM (active) |  |
| N#C/C(=C\C=C\c1ccccc1)C(=O)NCc1cccnc1 | 2.31 µM (active) |  |
| O=C(CNC(=S)NC(=O)c1ccccc1Br)c1ccccc1 |  | 27.2% (inactive) |
| NC(=O)c1nc(Nc2ccccc2)sc1NC(=O)c1c(F)cccc1F | 2.59 µM (active) |  |
| O=c1cc(/C=C/c2ccccc2)oc2ccccc12 | 2.31 µM (active) |  |
| CC1(C)C(=O)OC(/C=C/c2cccc([N+](=O)[O-])c2)C(C)(C)C1=O (stereo not given) | 1.03 µM (active) |  |
| N#C/C(=C\c1ccccc1[N+](=O)[O-])c1nc(C2CC2)cs1 | 11.6 µM (active) |  |
| C/C(=N\NC(=O)c1cccc(S(=O)(=O)N2CCCC2)c1)c1ccco1 | 2.31 µM (active) |  |
| CC(=O)OC1(C(C)=O)CCC2C3CC(C(F)(F)F)C4=CC(=O)CCC4(C)C3CCC21C (stereo not given) | 4.61 µM (active) |  |
| Cc1cccc2cc3c(nc12)-c1ccccc1C3=O | 10.3 µM (active) |  |
| Clc1cccc(Cc2c(-c3ccccc3)nc3c4ccccc4ccn23)c1 | 11.6 µM (active) |  |
| Cc1ccc2c(N)c(C(=O)c3ccccc3)sc2n1 | 14.6 µM (active) |  |
| O=C(CN1C(=O)S/C(=C\c2ccccc2Cl)C1=O)NC1C=CS(=O)(=O)C1 (stereo not given) | 18.4 µM (active) |  |
| C[n+]1c2n(c3ccccc31)N=C(c1ccccc1)CS2 | 2.91 µM (active) |  |
| O=C(/C=C/c1ccccc1)Nc1nc(-c2cccs2)ns1 | 2.59 µM (active) |  |
| Oc1ccccc1-n1nc2ccc3nonc3c2n1 | 11.6 µM (active) |  |
| O=Cc1c(Sc2ccccn2)nc2ccccn2c1=O | 20.6 µM (active) |  |
| O=C(CSc1cccc[n+]1[O-])Nc1cc([N+](=O)[O-])ccc1Cl | 20.6 µM (active) |  |

| Compound | Potency | activation |
| --- | --- | --- |
| O=C(Nc1ccc(F)cc1)c1cc2ccccc2o1 | 3.66 µM (active) |  |
| N#Cc1c(-c2ccco2)cc(-c2ccccc2)[nH]c1=O | 1.64 µM (active) |  |
| CCCC(=O)Nc1sc(C)c(C)c1C#N | 14.6 µM (active) |  |
| CC1CCN(CC2C(=O)O[C@@H]3C[C@@]4(C)CCC[C@H](C)C4=C[C@H]23)CC(C)(C)C1 (stereo not given in full) | 5.8 µM (active) |  |
| Cc1csc(-c2ccc3cc(Cl)cc(Cl)c3n2)n1 | 2.59 µM (active) |  |
| O=[N+]([O-])c1ccccc1/C=C/C=N/n1c(-c2ccco2)n[nH]c1=S | 11.6 µM (active) |  |
| COc1ccc(OC)c(/C=C(\C#N)c2nc(-c3ccc(F)cc3)cs2)c1 | 2.59 µM (active) |  |
| Oc1ccccc1-c1csc(-c2ccccc2)n1 | 7.31 µM (active) |  |
| COc1cccc(C(=O)Nc2cc(C)c3c(=O)oc4ccccc4c3n2)c1 | 2.06 µM (active) |  |
| Nc1c(C(=O)C2CC2)sc2nc(-c3cccs3)cc(C(F)(F)F)c12 | 2.91 µM (active) |  |
| O=c1[nH]c(/C=C/c2ccccc2[N+](=O)[O-])nc2ccccc12 | 0.411 µM (active) |  |
| S=c1[nH]nc(-c2ccco2)n1/N=C/c1cccc(Cl)c1Cl | 10.3 µM (active) |  |
| O=C(NC(=S)Nc1nc(-c2ccccc2)cs1)c1cccs1 | 3.66 µM (active) |  |
| COn1c(=O)c(-c2cccc(Br)c2)[n+]([O-])c2ccccc21 | 14.6 µM (active) |  |
| O=C(Nc1cccnc1)C1(F)C(F)(F)C(F)(F)C(F)(F)C(F)(F)C1(F)F | 14.6 µM (active) |  |
| Nc1nccc(-c2ccc(-n3cccc3)cc2)n1 | 13 µM (active) |  |
| c1cc2c3c(cccc3c1)NN=N2 | 20.6 µM (active) |  |
| N#C/C(=C\c1cccc([N+](=O)[O-])c1)c1ccccn1 | 4.61 µM (active) |  |
| O=c1oc2ccc(Br)cc2cc1-c1nc2ccccc2o1 | 23.1 µM (active) |  |
| Brc1ccc(C2=CC(c3ccco3)n3nnnc3N2)cc1 (stereo not given) | 9.2 µM (active) |  |
| O=[N+]([O-])c1cccc(N2Cc3ccccc3C2)c1 | 20.6 µM (active) |  |
| O=[N+]([O-])c1cccc2ccc(/C=C/c3cccc(Br)c3)nc12 | 1.84 µM (active) |  |
| COC(=O)c1cc2c(s1)-c1cc(F)ccc1OC2 | 9.2 µM (active) |  |
| CC(=O)Nc1nc2cccc([N+](=O)[O-])c2s1 | 1.84 µM (active) |  |
| O=C(Nc1ccccc1)c1cc([N+](=O)[O-])ccc1Cl | 1.46 µM (active) |  |
| O=C(CN1CC(=O)Oc2ccccc21)OCC(=O)c1ccc(F)cc1 | 18.4 µM (active) |  |
| Fc1cccc(Cc2c(-c3ccco3)nc3c4ccccc4ccn23)c1 | 2.91 µM (active) |  |

| Compound | Potency | activation |
| --- | --- | --- |
| O=C1/C(=C/c2ccccc2O)SC(=S)N1Cc1cccnc1 | 4.61 µM (active) |  |
| Cc1cc(C)n2nc(-c3ccc(F)cc3)cc2n1 | 20.6 µM (active) |  |
| CCn1c(=NC(=O)c2ccco2)sc2cccc(F)c21 | 1.3 µM (active) |  |
| Clc1ccc(Br)cc1-c1nc(-c2ccncc2)no1 | 4.61 µM (active) |  |
| CCn1ncc(Br)c1C(=O)Nc1cc([N+](=O)[O-])ccc1C | 2.91 µM (active) |  |
| CC1(C)C2C/C(=N\O)C(C)(/[N+]([O-])=C/c3cccc([N+](=O)[O-])c3)CC21 (stereo not given) | 20.6 µM (active) |  |
| COCCn1c(C(F)(F)F)ccc(NC(=O)c2ccccc2)c1=O | 2.31 µM (active) |  |
| O=C(Nc1cccc2ncccc12)c1ccc(Cl)cc1 | 2.59 µM (active) |  |
| CC(=O)Nc1cc2oc3ccccc3c2cc1[N+](=O)[O-] | 2.59 µM (active) |  |
| CC(C)(C)/C(O)=C/c1nc2cc(Cl)ccc2oc1=O | 13 µM (active) |  |
| O=C(COCc1cc(-c2ccc(F)cc2)on1)Nc1cc(Cl)ccc1O | 8.2 µM (active) |  |
| CCOC(=O)c1cnc(-c2ccccc2)nc1-c1ccccc1 | 9.2 µM (active) |  |
| COC(=O)c1scc(C)c1NC(=O)c1ccc(Cl)cc1 | 3.66 µM (active) |  |
| N#C/C(=C\c1c(Oc2ccc(Cl)cc2)nc2ccccn2c1=O)C(=O)NC1CCS(=O)(=O)C1 (stereo not given) | 2.06 µM (active) |  |
| COc1ccc(O)c(-c2cc(-c3ccccc3Cl)[nH]n2)c1 | 2.91 µM (active) |  |
| Clc1ccc2nc(-c3ccco3)c(Cc3ccccc3)n2c1 | 23.1 µM (active) |  |
| CCOc1c(Br)cc(C(N)=O)cc1OCc1ccccc1 |  | 20.2% (inactive) |
| CC1CCc2c(cc(-c3ccccc3)n2-c2ccc(C(=O)NC(C)C)cc2)C1 (stereo not given) | 23.1 µM (active) |  |
| O=C1C2C3C=CC(C4CC34)C2C(=O)N1/N=C/c1ccc([N+](=O)[O-])o1 (stereo not given) | 3.66 µM (active) |  |
| Cc1cc(C)n(-c2nc3ccccc3c(=O)n2OCc2ccc(F)cc2)n1 | 1.84 µM (active) |  |
| c1ccc(Cc2c(-c3ccco3)nc3c4ccccc4ccn23)cc1 | 9.2 µM (active) |  |
| CCc1ccc(/C=C/c2c([N+](=O)[O-])c(=O)n(C)c(=O)n2C)cc1 | 11.6 µM (active) |  |
| CC(C)c1ccc(NC(=O)c2sccc2-n2cccc2)cc1 | 2.59 µM (active) |  |
| N#Cc1cccn1-c1nccc(-c2cccs2)n1 | 4.61 µM (active) |  |
| COC(=O)c1c(NC(=O)c2ccccc2)sc(C(N)=O)c1C | 1.46 µM (active) |  |
| CCOc1ncccc1-c1nc(-c2cccs2)no1 | 18.4 µM (active) |  |
| CCOC(=O)c1ccsc1NC(=O)CCS(=O)(=O)c1ccccc1 | 18.4 µM (active) |  |

| Compound | Potency | activation |
| --- | --- | --- |
| O=C(Nc1cccc2nsnc12)c1cccs1 | 2.91 µM (active) |  |
| O=C(N=Nc1c(O)[nH]c2ccc(Br)cc12)c1ccco1 | 3.26 µM (active) |  |
| CCOC(=O)C(=Cc1ccccc1OC)C(=O)OCC | 16.4 µM (active) |  |
| Nc1ccccc1N1C(=O)c2cccc3cccc(c23)C1=O | 16.4 µM (active) |  |
| Cc1sc(NC(=O)c2ccco2)c(CN2CCCCC2)c1C |  | 9.37% (inactive) |
| O=c1cc(-c2ccccc2Cl)oc2c(Br)ccc(O)c12 | 6.51 µM (active) |  |
| COC(=O)c1sccc1NC(=O)c1ccc(OC)c(OC)c1 | 4.61 µM (active) |  |
| Oc1ccc(Br)cc1-c1cc(-c2ccco2)[nH]n1 | 3.66 µM (active) |  |
| O=[N+]([O-])c1ccccc1C=NNc1ccccc1 | 5.17 µM (active) |  |
| CC(C)Oc1ccccc1/C=N/Nc1ccccc1[N+](=O)[O-] | 3.26 µM (active) |  |
| CCOC(=O)c1ccccc1N/C=C/C(=O)c1ccccc1 | 3.26 µM (active) |  |
| O=S(=O)(c1ccc(F)cc1)c1snnc1-c1ccccc1 | 18.4 µM (active) |  |
| O=C(Nc1ccccc1)c1nc[nH]c1C(=O)Nc1ccccc1F |  | 17.5% (inactive) |
| O=C(Cn1cnc2ccccc21)N/N=C/C(Br)=C/c1ccccc1 | 20.6 µM (active) |  |
| c1coc(-c2ccnc(-n3cccc3)n2)c1 | 2.59 µM (active) |  |
| COCCN(C(=O)c1ccco1)c1nc(-c2ccccc2)cs1 | 20.6 µM (active) |  |
| Cc1ccc(Sc2cnn(-c3ccccc3)c(=O)c2Cl)cc1 |  | 4.01% (inactive) |
| Cc1cc(NC(=O)Nc2cc(Cl)sc2Cl)no1 | 4.11 µM (active) |  |
| Cc1cc(Cl)cc2sc(NC(=O)c3ccco3)nc12 | 16.4 µM (active) |  |
| CCOc1ccccc1NS(=O)(=O)c1c(C(=O)OC)sc2cccc(F)c12 | 14.6 µM (active) |  |
| Cc1nc(NCc2ccco2)nc2c1C(=O)CC(C)C2 (stereo not given) | 1.84 µM (active) |  |
| CCn1c(=O)c([N+](=O)[O-])c(NCc2ccco2)c2ccccc21 | 5.8 µM (active) |  |
| O=C(N=Nc1c(O)[nH]c2ccccc12)c1ccco1 | 2.31 µM (active) |  |
| Cn1c(NCC2CCCCC2)nc2cc(-c3ccsc3)sc2c1=O | 2.31 µM (active) |  |
